This note sets out measurements from the supplement of paper PMC7156485.

Each structure is given as a SMILES string.

Holding throughout (conditions): concentration: 10 µM; 24 h
For test [1], the system named is HCC1569. In words: cell number relative to DMSO (% of DMSO); higher = more cells (less growth inhibition / toxicity). A digest of the protocol:
(§1)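 Compounds were applied at 10 µM for 24 h at 37 °C, in triplicate, to HCC1569 and TDF cells. The cells were then fixed and stained for H1.0, and nuclei were counterstained with DAPI. Nuclear H1.0 intensity or cell number is reported relative to the plate control as a percent, taking the median of replicates. Smoothing for positional effects was applied to HCC1569 values only.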

Test [2] deals with TDF. The test is described as above. An outline of the steps:
as §1

For test [3], the system named is TDF. Kind of test: H1.0 immunofluorescence intensity relative to DMSO (% of DMSO); higher = stronger H1.0 induction, active = 120 or more. A digest of the protocol: as §1
The test system of test [4] is HCC1569. Kind of test: H1.0 immunofluorescence intensity relative to DMSO (% of DMSO); higher = stronger H1.0 induction, active = 140 or more. An outline of the steps:
as §1
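Throughout, for H1.0 immunofluorescence intensity relative to DMSO: TDF is a line of transformed human dermal fibroblasts of mesenchymal origin.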
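Throughout, for cell number relative to DMSO: TDF denotes transformed human dermal fibroblasts of mesenchymal origin.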

With `CCN(CC)C(=O)c1ccc(O)c(OC)c1` [Vanillic acid diethylamide], the figures for the cell number in the test on HCC1569 [1] and in the test on TDF [2] were 101 and 103, respectively. Moreover, the H1.0 immunofluorescence intensity in the test on TDF [3] is 94.3 (inactive); in the test with HCC1569 [4] it was 99.6 (inactive).
As for `Cl.Cl.NCCc1cnc[nH]1` [Histamine dihydrochloride], the values for the cell number with HCC1569 [1] and in the test with TDF [2] were 99.6 and 105, respectively. For the same compound, the results for the H1.0 immunofluorescence intensity with TDF [3] and in the test with HCC1569 [4] were 92.1 (inactive) and 86.6 (inactive), respectively.
With `FC(F)(F)c1ccccc1-n1ccnc1` [1-[2-(Trifluoromethyl)phenyl]imidazole], the cell number in the test with HCC1569 [1] came to 100; with TDF [2], 96. Besides, the results for the H1.0 immunofluorescence intensity in the test on TDF [3] and in the test on HCC1569 [4] were 96.5 (inactive) and 108 (inactive), respectively.
For `CC(C)n1cnc2c(NCc3ccccc3)nc(NCCO)nc21` [N9-Isopropylolomoucine], in that order: 46, 105, 95 (inactive) and 314 (active).
Consider `O=C(C=Cc1ccc(O)c(O)c1)c1ccc(O)cc1O` [Butein], for which the cell number in the test on HCC1569 [1] was determined as 74.3; with TDF [2], 89.2. In addition, the figures for the H1.0 immunofluorescence intensity in the test on TDF [3] and in the test with HCC1569 [4] were 94.3 (inactive) and 133 (inactive), respectively.
Take `COc1ccc(C(C)=O)c(O)c1` [Paeonol]: the cell number is 99 in the test with HCC1569 [1] and 102 in the test on TDF [2]. In addition, the H1.0 immunofluorescence intensity in the test with TDF [3] was 92.9 (inactive); with HCC1569 [4], 101 (inactive).
In the case of `CN(C)CC(=O)Nc1ccc2[nH]c(=O)c3ccccc3c2c1.Cl.O`, the cell number in the test with HCC1569 [1] stood at 101; with TDF [2] it was 99.1. The H1.0 immunofluorescence intensity in the test on TDF [3] is 97.4 (inactive); in the test with HCC1569 [4], 91.3 (inactive).
As for `N#CC(=Cc1ccc(O)cc1)C(N)=C(C#N)C#N` [Tyrphostin AG 112], the cell number amounted to 101 with HCC1569 [1] and 109 with TDF [2]. Moreover, the H1.0 immunofluorescence intensity is 95.7 (inactive) in the test on TDF [3] and 81 (inactive) in the test with HCC1569 [4].
In the case of `COc1cccc(OC)c1OCCNCC1CSc2ccccc2O1.Cl` (stereo unspecified) [Benoxathian hydrochloride], the cell number with HCC1569 [1] stood at 91.4; in the test with TDF [2], 108. In addition, the H1.0 immunofluorescence intensity in the test with TDF [3] is 91.8 (inactive); with HCC1569 [4] it was 92 (inactive).
